Drawing on PubChem BioAssay (NCATS), this text covers Potency for 13 compounds.

Inconclusive results are not listed. Calls of active or inactive are those of the source. Calls follow the shape of the dose curve; as a rule, active = well fitted inhibition curve with a large enough effect; inconclusive = small, poorly fitted or top-dose-only effect; inactive = flat fitted curve, though single readings scatter.

What all share (assay): qHTS profiling for inhibitors of Plasmodium falciparum proliferation (AID 504749); also: nearly all actives have a fitted effect of over 60% in size
Holding throughout (details): P. falciparum in erythrocytes, SYBR Green DNA, 72 h; series mostly up to 28.7 µM

The subject of one assay is CP247. In outline:
(§1)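 P. falciparum-infected erythrocytes (0.3% parasitemia, 2.5% hematocrit) incubated with compound 72 h at 37 C, 5% CO2. Parasite DNA detected by SYBR Green after lysis, overnight at room temperature; normalised to 0.29 uM artemisinin and DMSO.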

For a further assay, the system named is CP250. In outline: as §1
The test system of a further assay is CP252. The essentials:
as §1

For a further assay, the system named is CP256. The essentials: as §1
A further assay deals with CP260. In outline: as §1
Another assay deals with CP262. In outline: as §1
For the next assay, the system named is CP265. In outline:
as §1

The test system of another assay is CP266. In outline: as §1
A further assay concerns CP268. The essentials:
as §1

Another assay deals with CP269. The essentials:
as §1

The test system of the next assay is CP286. In outline: as §1
For the next assay, the system named is CP291. In outline:
as §1

In another assay the test system is CP297. The essentials:
as §1

For another assay, the system named is CP305. In outline:
as §1

The subject of another assay is CP315. In outline: as §1
In the next assay the test system is CP325. In outline:
as §1

The test system of another assay is CP329. The essentials: as §1
The next assay relates to CP335. In outline: as §1
A further assay deals with DFO2036. In outline: as §1
The test system of a further assay is DIV14. In outline: as §1
Potency is read from the fitted curve at half-maximal effect.

On to `OCc1ccccn1`, for which the Potency result in the assay with CP247, with CP250, in the assay with CP252, in the assay on CP256, with CP260 and in the assay with CP262 was “inactive” throughout. Besides, the Potency entry in the assay with CP265, with CP266, in the assay with CP268, in the assay on CP269, in the assay with CP286 and in the assay with CP291 was “inactive” each time. Besides, the Potency result in the assay on CP297, in the assay with CP305, in the assay on CP315, in the assay with CP325, in the assay with CP329 and with CP335 was “inactive” throughout. Also, the Potency result in the assay on DFO2036 and in the assay with DIV14 was “inactive” in each case.

As for `CCCCN=C(N)N=C(N)N`, the Potency result in the assay with CP247, in the assay with CP250, with CP252, in the assay on CP256, in the assay on CP260 and with CP262 was “inactive” each time. Also, the Potency entry in the assay with CP265, with CP266, with CP268, in the assay on CP269, in the assay on CP286 and in the assay with CP291 was “inactive” each time. Further, the Potency entry with CP297, with CP305, with CP315, in the assay on CP325, in the assay with CP329 and with CP335 was “inactive” in each case. The Potency entry in the assay on DFO2036 and in the assay on DIV14 was “inactive” throughout.

As to `O[C@@H](c1cc(C(F)(F)F)nc2c(C(F)(F)F)cccc12)[C@H]1CCCCN1`, the Potency with CP247 was 70.8 nM (active); in the assay with CP250 it was 63.1 nM (active); in the assay with CP252, 31.6 nM (active); in the assay with CP256, 63.1 nM (active); in the assay with CP260, 31.6 nM (active); in the assay with CP262, 190 nM (active). Further, the Potency with CP265 is 35.5 nM (active); with CP266 it was 601 nM (active); with CP268, 151 nM (active); in the assay with CP269, 53.6 nM (active); with CP286, 112 nM (active); with CP291, 151 nM (active). Moreover, the Potency in the assay on CP297 is 107 nM (active); in the assay on CP305 it was 213 nM (active); in the assay on CP315 it was 169 nM (active); in the assay with CP325, 135 nM (active); with CP329, 269 nM (active); in the assay with CP335, 107 nM (active). Also, the figures for the Potency in the assay with DFO2036 and in the assay with DIV14 were 35.5 nM (active) and 33.8 nM (active), respectively.

For `Nc1ccc(S(=O)(=O)NCc2ccccc2)cc1`, the Potency entry in the assay on CP247, with CP250, with CP252, with CP256, with CP260 and in the assay with CP262 was “inactive” throughout. In addition, the Potency entry in the assay on CP265, in the assay with CP266, in the assay on CP268, in the assay on CP269, in the assay on CP286 and in the assay on CP291 was “inactive” each time. For the same compound, the Potency result in the assay with CP297, in the assay on CP305, in the assay with CP315, in the assay with CP325, in the assay with CP329 and in the assay with CP335 was “inactive” throughout. In addition, the Potency entry in the assay with DFO2036 and in the assay with DIV14 was “inactive” in each case.

As to `NCCNC(=O)c1ccc(Cl)cn1`, the Potency result with CP247, with CP250, in the assay with CP252, with CP256, with CP260 and with CP262 was “inactive” each time. Further, the Potency entry with CP265, in the assay on CP266, in the assay on CP268, in the assay on CP269, in the assay with CP286 and in the assay on CP291 was “inactive” throughout. In addition, the Potency result in the assay on CP297, in the assay with CP305, in the assay on CP315, in the assay on CP325, with CP329 and in the assay with CP335 was “inactive” throughout. Also, the Potency result in the assay with DFO2036 and in the assay on DIV14 was “inactive” in each case.

As to `CCCCCCCCCCCCSCCOCCO`, the Potency entry in the assay on CP247, in the assay on CP250, with CP252, in the assay on CP256, with CP260 and in the assay on CP262 was “inactive” each time. Besides, the Potency entry with CP265, in the assay with CP266, in the assay with CP268, with CP269, with CP286 and with CP291 was “inactive” each time. Further, the Potency entry in the assay on CP297, with CP305, with CP315, in the assay on CP325, with CP329 and in the assay with CP335 was “inactive” in each case. Besides, the Potency entry in the assay with DFO2036 and in the assay on DIV14 was “inactive” each time.

In the case of `NS(=O)(=O)c1ccc(Cl)c(S(N)(=O)=O)c1`, the Potency entry with CP247, in the assay on CP250, with CP252, in the assay on CP256, in the assay with CP260 and with CP262 was “inactive” each time. The Potency entry in the assay on CP265, with CP266, in the assay on CP268, in the assay with CP269, with CP286 and in the assay on CP291 was “inactive” in each case. Further, the Potency entry with CP297, in the assay with CP305, in the assay with CP315, with CP325, in the assay with CP329 and in the assay on CP335 was “inactive” each time. Further, the Potency result with DFO2036 and with DIV14 was “inactive” throughout.

Turning to `C/C=C/c1ccc(O)c(OC)c1`, the Potency entry with CP247, in the assay on CP250, in the assay on CP252, in the assay with CP256, in the assay on CP260 and in the assay with CP262 was “inactive” each time. Further, the Potency result in the assay on CP265, in the assay on CP266, with CP268, in the assay with CP269, with CP286 and in the assay with CP291 was “inactive” throughout. The Potency result in the assay on CP297, with CP305, in the assay with CP315, in the assay on CP325, in the assay with CP329 and with CP335 was “inactive” each time. Moreover, the Potency entry in the assay on DFO2036 was “inactive”.

Consider `CCOC(=O)[C@H](CCc1ccccc1)N[C@@H](C)C(=O)N1[C@H](C(=O)O)C[C@H]2CCCC[C@@H]21`, for which the Potency result in the assay on CP247, in the assay with CP250, in the assay with CP252, in the assay with CP256, in the assay with CP260 and in the assay with CP262 was “inactive” each time. The Potency result in the assay with CP265, with CP266, in the assay on CP268, in the assay on CP269, in the assay with CP286 and in the assay with CP291 was “inactive” each time. In addition, the Potency result in the assay with CP297, with CP305, in the assay on CP315, with CP325, with CP329 and with CP335 was “inactive” throughout. For the same compound, the Potency result in the assay on DFO2036 and with DIV14 was “inactive” throughout.

As to `NC(=O)n1c(O)c(C(=O)c2cccs2)c2cc(Cl)ccc21`, the Potency result in the assay on CP247, with CP250, in the assay on CP252, in the assay with CP256, in the assay with CP260 and in the assay on CP262 was “inactive” throughout. Also, the Potency entry in the assay on CP265, in the assay on CP266, in the assay on CP268, in the assay with CP269, in the assay on CP286 and in the assay on CP291 was “inactive” in each case. For the same compound, the Potency entry in the assay on CP297, with CP305, with CP315, with CP325, in the assay with CP329 and with CP335 was “inactive” throughout. Also, the Potency entry with DFO2036 and in the assay with DIV14 was “inactive” throughout.

As to `CCC1Nc2cc(Cl)c(S(N)(=O)=O)cc2S(=O)(=O)N1` (configuration not stated), the Potency entry in the assay with CP247, in the assay with CP250, in the assay on CP252, in the assay with CP256, in the assay on CP260 and with CP262 was “inactive” each time. Further, the Potency entry in the assay with CP265, with CP266, in the assay on CP268, in the assay with CP269, with CP286 and in the assay with CP291 was “inactive” each time. Further, the Potency entry in the assay on CP297, in the assay with CP305, in the assay on CP315, with CP325, with CP329 and in the assay with CP335 was “inactive” in each case. Also, the Potency entry with DFO2036 and in the assay with DIV14 was “inactive” in each case.

With `C[C@@H](O)[C@H]1C(=O)N2C(C(=O)O)=C(S[C@@H]3CN[C@H](CNS(N)(=O)=O)C3)[C@H](C)[C@H]12`, the Potency result with CP247, in the assay on CP250, with CP252, in the assay on CP256, in the assay with CP260 and with CP262 was “inactive” throughout. The Potency entry with CP265, in the assay with CP266, in the assay on CP268, in the assay with CP269, in the assay on CP286 and with CP291 was “inactive” in each case. The Potency entry with CP297, in the assay on CP305, with CP315, with CP325, with CP329 and in the assay on CP335 was “inactive” each time. Besides, the Potency result in the assay with DFO2036 and with DIV14 was “inactive” throughout.

With `CC(C)(C)NC[C@H](O)COc1cccc2c1CCCC2=O`, the Potency entry in the assay on CP247, with CP250, in the assay with CP252, in the assay with CP256, in the assay on CP260 and in the assay with CP262 was “inactive” each time. The Potency result with CP265, with CP266, in the assay on CP268, in the assay on CP269, in the assay with CP286 and in the assay on CP291 was “inactive” throughout. The Potency entry in the assay with CP297, in the assay with CP305, with CP325, in the assay with CP329, in the assay on CP335 and with DFO2036 was “inactive” each time.
